What is called inhibition is the change of the read-out against control, counted positive when it falls.

Two compounds from ChEMBL document CHEMBL1961873, “Compounds: GSK PKIS; Assays: Nanosyn kinase panel” (2012) can be followed below.

Experiment [1] has as its target Protein kinase C gamma type (Homo sapiens) (UniProt P05129). The note with it: at 1 µM.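 Also: each value is an averaged percent inhibition of the enzyme.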
The target in experiment [2] is T1, Protein kinase C iota type (Homo sapiens) (UniProt P41743).
T1 sequence (whole entry): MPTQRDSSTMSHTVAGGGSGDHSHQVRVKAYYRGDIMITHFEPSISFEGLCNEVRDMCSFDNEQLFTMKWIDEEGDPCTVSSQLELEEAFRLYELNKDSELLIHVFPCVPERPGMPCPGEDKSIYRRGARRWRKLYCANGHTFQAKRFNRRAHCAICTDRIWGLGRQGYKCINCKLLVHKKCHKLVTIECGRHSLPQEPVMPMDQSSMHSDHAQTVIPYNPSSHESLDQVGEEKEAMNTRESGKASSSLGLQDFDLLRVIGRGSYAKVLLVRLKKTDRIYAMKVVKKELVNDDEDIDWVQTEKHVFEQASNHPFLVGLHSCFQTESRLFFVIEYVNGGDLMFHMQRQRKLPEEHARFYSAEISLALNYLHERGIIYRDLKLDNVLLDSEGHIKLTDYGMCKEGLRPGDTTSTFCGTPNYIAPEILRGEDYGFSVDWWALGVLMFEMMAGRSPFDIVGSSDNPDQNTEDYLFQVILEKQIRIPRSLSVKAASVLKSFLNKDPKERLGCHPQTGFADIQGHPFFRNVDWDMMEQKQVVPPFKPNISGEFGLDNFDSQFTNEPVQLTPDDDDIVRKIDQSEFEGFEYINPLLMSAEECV
The conditions noted are these: at 0.1 µM.

The target of experiment [3] is T1, Protein kinase C iota type (Homo sapiens). The note with it: at 1 µM.
Experiment [4] concerns the target Protein kinase C theta type (Homo sapiens) (UniProt Q04759). The conditions noted are these: at 0.1 µM.
The target is the same in experiment [5]. The conditions noted are these: at 1 µM.
For experiment [6], the target named is Protein kinase C beta type (Homo sapiens) (UniProt P05771). The conditions noted are these: at 0.1 µM.
Protein kinase C beta type (Homo sapiens), sequence (P05771 2-671 limits assumed): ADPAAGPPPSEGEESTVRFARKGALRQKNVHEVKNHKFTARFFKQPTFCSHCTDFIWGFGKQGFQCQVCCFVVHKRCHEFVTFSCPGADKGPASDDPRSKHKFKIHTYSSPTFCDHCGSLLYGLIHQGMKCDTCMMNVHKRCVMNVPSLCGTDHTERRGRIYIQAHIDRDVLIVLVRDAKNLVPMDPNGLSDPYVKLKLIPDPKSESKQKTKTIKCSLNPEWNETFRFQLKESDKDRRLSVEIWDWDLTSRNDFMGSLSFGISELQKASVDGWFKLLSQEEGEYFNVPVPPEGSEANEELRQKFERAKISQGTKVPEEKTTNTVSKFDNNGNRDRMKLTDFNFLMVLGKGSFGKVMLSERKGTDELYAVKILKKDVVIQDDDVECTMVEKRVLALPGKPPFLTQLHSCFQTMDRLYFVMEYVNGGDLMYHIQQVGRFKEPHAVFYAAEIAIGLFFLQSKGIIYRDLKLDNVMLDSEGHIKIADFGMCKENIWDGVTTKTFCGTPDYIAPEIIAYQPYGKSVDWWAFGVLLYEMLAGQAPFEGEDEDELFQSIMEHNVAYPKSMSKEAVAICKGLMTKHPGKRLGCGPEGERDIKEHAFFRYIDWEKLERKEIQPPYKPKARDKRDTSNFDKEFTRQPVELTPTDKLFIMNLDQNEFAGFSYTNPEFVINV
For experiment [7] the target is unchanged. The conditions noted are these: at 1 µM.
In experiment [8] the target is T2, Serine/threonine-protein kinase D1 (Homo sapiens) (UniProt Q15139).
T2 sequence (whole entry): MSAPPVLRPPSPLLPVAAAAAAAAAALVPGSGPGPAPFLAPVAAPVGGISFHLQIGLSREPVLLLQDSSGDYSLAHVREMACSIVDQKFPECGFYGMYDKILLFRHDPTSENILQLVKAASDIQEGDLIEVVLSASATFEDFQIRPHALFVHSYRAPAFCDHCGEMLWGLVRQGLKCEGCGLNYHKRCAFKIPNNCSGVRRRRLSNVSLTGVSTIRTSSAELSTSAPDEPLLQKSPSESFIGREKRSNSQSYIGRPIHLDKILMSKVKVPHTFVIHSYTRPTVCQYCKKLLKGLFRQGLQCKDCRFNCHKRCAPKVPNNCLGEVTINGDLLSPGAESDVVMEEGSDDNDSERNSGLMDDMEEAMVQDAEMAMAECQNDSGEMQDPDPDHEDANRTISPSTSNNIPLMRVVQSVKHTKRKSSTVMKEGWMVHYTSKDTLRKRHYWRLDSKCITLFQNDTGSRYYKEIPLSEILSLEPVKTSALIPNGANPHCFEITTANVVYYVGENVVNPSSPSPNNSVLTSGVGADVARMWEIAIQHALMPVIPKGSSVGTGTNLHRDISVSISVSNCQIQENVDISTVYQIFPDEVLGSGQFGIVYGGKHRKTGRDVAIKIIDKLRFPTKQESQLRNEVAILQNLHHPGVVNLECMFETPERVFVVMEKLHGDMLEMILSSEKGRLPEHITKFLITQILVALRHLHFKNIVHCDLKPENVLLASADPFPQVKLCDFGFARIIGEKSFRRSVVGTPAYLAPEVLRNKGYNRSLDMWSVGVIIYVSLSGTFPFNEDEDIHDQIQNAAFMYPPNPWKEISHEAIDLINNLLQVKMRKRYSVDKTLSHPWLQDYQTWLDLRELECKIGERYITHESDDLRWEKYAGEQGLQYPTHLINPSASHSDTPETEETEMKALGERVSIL
The conditions noted are these: at 0.1 µM.

The target in experiment [9] is T2, Serine/threonine-protein kinase D1 (Homo sapiens). The conditions noted are these: at 1 µM.
In experiment [10] the target is T3, Serine/threonine-protein kinase D2 (Homo sapiens) (UniProt Q9BZL6).
T3 sequence (whole entry): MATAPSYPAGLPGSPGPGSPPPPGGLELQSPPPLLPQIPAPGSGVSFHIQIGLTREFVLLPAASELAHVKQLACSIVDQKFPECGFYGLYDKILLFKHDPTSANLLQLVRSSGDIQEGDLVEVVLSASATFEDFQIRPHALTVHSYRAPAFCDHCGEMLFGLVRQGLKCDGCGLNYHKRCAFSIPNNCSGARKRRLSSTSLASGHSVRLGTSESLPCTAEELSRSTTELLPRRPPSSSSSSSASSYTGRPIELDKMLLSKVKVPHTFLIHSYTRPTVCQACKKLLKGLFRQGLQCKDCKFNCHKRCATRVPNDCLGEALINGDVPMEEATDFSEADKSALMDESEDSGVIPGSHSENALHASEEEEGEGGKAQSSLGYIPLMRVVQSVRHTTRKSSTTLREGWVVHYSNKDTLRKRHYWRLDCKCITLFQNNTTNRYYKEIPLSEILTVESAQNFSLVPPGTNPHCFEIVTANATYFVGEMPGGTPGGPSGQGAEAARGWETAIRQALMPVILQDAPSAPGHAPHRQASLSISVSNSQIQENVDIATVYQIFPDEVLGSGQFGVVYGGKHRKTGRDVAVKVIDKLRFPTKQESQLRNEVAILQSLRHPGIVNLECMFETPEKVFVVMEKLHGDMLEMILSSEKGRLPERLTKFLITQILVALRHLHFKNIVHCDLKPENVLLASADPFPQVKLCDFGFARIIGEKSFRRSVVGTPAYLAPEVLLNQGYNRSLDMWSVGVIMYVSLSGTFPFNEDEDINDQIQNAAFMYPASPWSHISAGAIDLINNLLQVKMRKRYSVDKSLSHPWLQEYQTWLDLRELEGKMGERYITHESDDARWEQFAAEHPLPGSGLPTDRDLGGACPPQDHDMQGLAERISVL
The note with it: at 0.1 µM.

Experiment [11] addresses T3, Serine/threonine-protein kinase D2 (Homo sapiens). The note with it: at 1 µM.
For experiment [12], the target named is T4, Serine/threonine-protein kinase D3 (Homo sapiens) (UniProt O94806).
T4 sequence (whole entry): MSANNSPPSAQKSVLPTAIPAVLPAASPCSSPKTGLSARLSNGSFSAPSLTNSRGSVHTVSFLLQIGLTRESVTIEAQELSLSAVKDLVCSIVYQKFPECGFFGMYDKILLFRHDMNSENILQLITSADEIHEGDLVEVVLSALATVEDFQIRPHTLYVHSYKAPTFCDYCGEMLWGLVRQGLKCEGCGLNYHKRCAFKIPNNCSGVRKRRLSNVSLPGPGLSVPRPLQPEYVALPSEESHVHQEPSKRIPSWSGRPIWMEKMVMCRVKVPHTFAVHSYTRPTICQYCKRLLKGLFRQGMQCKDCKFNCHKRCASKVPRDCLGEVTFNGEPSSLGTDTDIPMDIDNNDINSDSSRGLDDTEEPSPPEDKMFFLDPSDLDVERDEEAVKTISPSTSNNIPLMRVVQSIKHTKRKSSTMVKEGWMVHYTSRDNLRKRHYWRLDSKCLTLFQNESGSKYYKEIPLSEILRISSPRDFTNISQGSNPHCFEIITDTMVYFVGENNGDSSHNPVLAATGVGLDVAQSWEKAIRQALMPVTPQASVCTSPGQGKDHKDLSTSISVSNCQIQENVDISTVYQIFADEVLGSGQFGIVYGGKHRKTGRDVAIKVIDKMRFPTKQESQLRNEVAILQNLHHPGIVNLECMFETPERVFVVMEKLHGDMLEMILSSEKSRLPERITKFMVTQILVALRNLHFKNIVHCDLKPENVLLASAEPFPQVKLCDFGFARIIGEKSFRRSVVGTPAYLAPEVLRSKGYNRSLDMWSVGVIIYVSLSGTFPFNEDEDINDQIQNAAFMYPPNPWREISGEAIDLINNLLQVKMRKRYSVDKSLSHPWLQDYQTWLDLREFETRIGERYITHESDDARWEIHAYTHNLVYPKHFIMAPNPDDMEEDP
The conditions noted are these: at 0.1 µM.

In experiment [13] the target is T4, Serine/threonine-protein kinase D3 (Homo sapiens). The conditions noted are these: at 1 µM.
The target of experiment [14] is T5, cGMP-dependent protein kinase 1 (Homo sapiens) (UniProt Q13976).
T5 sequence (whole entry): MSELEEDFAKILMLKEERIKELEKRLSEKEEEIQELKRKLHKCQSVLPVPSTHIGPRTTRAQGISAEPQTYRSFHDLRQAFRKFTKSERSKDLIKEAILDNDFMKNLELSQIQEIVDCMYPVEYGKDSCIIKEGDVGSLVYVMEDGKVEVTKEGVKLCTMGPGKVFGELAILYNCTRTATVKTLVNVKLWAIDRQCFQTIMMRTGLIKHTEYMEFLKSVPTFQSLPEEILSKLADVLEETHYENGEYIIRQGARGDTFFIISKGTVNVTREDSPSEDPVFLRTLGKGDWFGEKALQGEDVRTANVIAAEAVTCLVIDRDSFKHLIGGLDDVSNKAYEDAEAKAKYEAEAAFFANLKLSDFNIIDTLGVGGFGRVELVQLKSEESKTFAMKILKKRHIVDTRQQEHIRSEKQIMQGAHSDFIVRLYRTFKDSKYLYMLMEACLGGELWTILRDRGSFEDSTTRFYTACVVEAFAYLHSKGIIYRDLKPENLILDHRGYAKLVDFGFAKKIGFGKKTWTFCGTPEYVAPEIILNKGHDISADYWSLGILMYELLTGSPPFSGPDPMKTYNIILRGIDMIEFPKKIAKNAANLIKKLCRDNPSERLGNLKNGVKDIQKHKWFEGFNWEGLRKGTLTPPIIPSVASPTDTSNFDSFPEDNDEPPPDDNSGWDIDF
The note with it: at 0.1 µM.

In experiment [15] the target is T5, cGMP-dependent protein kinase 1 (Homo sapiens). The conditions noted are these: at 1 µM.
Experiment [16] concerns the target T6, cGMP-dependent protein kinase 2 (Homo sapiens) (UniProt Q13237).
T6 sequence (whole entry): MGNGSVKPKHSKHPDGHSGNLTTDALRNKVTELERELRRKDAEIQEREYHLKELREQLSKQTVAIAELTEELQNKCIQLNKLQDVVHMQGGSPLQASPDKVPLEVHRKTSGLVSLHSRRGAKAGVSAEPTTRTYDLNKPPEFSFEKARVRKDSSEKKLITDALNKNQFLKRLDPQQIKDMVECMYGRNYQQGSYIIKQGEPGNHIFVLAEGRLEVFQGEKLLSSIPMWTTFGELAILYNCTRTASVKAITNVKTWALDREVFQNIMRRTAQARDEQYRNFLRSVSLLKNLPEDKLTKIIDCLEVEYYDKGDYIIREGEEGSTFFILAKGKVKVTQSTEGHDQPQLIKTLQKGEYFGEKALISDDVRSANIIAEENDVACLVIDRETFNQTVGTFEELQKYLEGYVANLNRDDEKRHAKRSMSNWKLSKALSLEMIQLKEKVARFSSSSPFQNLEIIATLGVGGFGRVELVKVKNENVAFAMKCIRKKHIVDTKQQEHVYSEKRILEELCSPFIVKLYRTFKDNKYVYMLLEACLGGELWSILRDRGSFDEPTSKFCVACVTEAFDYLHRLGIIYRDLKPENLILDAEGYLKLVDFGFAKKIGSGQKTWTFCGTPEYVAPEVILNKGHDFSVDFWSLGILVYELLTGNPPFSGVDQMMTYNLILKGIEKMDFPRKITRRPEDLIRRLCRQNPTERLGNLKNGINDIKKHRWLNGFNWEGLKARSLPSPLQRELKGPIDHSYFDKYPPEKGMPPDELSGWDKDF
The conditions noted are these: at 0.1 µM.

Experiment [17] deals with T6, cGMP-dependent protein kinase 2 (Homo sapiens). The conditions noted are these: at 1 µM.
Experiment [18] deals with T7, cAMP-dependent protein kinase catalytic subunit PRKX (Homo sapiens) (UniProt P51817).
T7 sequence (whole entry): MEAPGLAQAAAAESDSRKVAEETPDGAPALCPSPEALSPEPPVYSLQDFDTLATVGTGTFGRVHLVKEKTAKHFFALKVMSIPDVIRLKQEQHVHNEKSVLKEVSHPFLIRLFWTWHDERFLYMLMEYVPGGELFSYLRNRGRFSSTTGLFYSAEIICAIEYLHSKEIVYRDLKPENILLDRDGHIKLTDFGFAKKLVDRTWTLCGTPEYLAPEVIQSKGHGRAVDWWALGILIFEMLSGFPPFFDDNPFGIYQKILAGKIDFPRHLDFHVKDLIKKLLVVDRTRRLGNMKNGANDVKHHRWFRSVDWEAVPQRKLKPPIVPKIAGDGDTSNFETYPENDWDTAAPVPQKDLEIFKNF
The conditions noted are these: at 0.1 µM.

Experiment [19] addresses T7, cAMP-dependent protein kinase catalytic subunit PRKX (Homo sapiens). The note with it: at 1 µM.
Experiment [20] has as its target Rho-associated protein kinase 1 (Homo sapiens) (UniProt Q13464). The conditions noted are these: at 0.1 µM.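 Also: values are mean percent inhibition of ROCK1.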

SMILES strings stand for the structures.

Protein kinase C theta type (Homo sapiens), sequence (Q04759 whole entry, looked up): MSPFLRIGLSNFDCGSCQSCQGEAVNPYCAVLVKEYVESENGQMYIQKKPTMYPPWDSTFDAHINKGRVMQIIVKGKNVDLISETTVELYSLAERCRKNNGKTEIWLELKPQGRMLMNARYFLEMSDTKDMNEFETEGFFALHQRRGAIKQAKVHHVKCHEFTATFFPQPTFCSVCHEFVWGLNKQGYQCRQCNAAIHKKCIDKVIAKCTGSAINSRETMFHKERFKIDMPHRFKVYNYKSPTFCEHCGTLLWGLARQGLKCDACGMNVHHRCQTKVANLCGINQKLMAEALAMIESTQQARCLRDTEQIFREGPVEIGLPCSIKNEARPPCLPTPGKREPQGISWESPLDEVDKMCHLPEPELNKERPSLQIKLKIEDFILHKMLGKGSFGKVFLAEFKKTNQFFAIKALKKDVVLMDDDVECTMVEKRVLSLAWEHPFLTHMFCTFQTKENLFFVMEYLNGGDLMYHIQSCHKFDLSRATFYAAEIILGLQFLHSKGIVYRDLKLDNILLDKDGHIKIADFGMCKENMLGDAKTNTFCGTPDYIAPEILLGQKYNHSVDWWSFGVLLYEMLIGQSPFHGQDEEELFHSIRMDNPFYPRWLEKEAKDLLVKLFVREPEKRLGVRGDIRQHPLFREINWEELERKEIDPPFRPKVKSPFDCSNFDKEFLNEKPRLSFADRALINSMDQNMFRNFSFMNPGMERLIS
Rho-associated protein kinase 1 (Homo sapiens), sequence (Q13464 2-1354 limits assumed): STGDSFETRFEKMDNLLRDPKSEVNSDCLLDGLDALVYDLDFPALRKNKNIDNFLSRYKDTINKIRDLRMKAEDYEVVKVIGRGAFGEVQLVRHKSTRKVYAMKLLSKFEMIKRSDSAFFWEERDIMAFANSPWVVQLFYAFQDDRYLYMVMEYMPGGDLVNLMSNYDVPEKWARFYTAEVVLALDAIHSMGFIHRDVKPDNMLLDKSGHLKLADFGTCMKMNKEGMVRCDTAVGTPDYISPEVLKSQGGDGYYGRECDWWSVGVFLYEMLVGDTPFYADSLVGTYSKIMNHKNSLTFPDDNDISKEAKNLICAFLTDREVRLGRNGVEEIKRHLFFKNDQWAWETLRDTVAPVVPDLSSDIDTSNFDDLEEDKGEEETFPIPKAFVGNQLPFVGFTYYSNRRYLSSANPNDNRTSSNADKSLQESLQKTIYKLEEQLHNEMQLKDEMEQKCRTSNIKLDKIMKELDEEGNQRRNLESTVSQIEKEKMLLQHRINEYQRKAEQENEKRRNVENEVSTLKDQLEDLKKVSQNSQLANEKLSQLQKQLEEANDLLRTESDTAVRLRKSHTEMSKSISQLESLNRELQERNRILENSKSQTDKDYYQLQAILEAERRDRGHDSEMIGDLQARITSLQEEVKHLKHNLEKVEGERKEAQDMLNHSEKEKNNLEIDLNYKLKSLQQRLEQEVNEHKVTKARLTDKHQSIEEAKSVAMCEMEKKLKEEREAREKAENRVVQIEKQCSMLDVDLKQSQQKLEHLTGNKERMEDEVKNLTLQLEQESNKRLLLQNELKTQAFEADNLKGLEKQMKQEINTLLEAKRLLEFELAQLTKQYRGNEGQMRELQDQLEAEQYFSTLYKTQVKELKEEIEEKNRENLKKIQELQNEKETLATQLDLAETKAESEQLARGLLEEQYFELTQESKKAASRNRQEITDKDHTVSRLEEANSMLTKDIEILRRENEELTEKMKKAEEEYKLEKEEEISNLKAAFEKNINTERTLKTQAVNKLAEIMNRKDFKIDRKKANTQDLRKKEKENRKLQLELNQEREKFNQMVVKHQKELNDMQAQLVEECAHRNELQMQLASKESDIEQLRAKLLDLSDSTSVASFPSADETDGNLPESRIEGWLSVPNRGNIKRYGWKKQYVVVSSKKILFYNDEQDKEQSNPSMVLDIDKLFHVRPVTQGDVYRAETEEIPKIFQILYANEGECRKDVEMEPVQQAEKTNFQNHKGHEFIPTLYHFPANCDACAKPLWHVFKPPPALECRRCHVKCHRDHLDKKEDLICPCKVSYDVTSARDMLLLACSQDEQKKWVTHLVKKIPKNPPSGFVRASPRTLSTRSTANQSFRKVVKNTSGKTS

For `COC(=O)Nc1nc2ccc(Sc3ccc(NC(=O)Nc4cc(C(F)(F)F)ccc4F)cc3)cc2[nH]1`, the inhibition in [1] was 4.57%; in experiment [2], -0.54%; in experiment [3], 0.22%; in [4], 0.15%; in [5], 0.22%; in experiment [6] it was 0.31%. For the same compound, the inhibition is 0.4% in experiment [7]; 0.94% in experiment [8]; 0.37% in experiment [9]; -0.22% in experiment [10]; 0.52% in experiment [11]; 1.06% in experiment [12]. The inhibition in [13] was 0.51%; in experiment [14], 0.91%; in [15] it was 1.52%; in experiment [16], -0.08%; in experiment [17] it was 0.57%; in experiment [18], 0.23%. In addition, the inhibition in experiment [19] was -1.11%; in [20], -0.63%.
Take `CCS(=O)(=O)c1ccc(OC)c(Nc2ncc(-c3ccccc3Cl)o2)c1`: the inhibition in [1] was 5.15%; in experiment [2], 0.15%; in experiment [3], -1.52%; in [4], -0.01%; in [5] it was 2.29%; in experiment [6] it was -0.13%. The inhibition amounted to 2.01% in experiment [7]; 1.52% in experiment [8]; 1.41% in [9]; 1.21% in experiment [10]; 1.98% in experiment [11]; 0.34% in [12]. Moreover, the inhibition in [13] amounted to 0.32%; in [14], 1.27%; in [15], 3.79%; in experiment [16], 0.72%; in experiment [17], 2.95%; in [18], 0.64%. Moreover, the results for the inhibition in [19] and in experiment [20] were 0.38% and -0.11%, respectively.
